Compound activity as filed in PubChem.
AddAB inh: growth inhibition of E. coli expressing H. pylori AddAB, primary screen, AddAB inhibitor project, absorbance; inhibition, % at 11.9 µM; AID 435030, 2010; actives 0.29% (n = 330,000); in the data active = inhibition above about 12%
Tat export inh: E. coli Tat export inhibitors, primary screen, MC4100, TorA-mCherry reporter, fluorescence, single point | inhibition, % at 10 µM | actives 0.036% (n = 340,000);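 active = mean replicate inhibition at least 50% and at least half of replicates individually reaching 50%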;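 also: exported cargo escapes ClpAP degradation while cytoplasmic cargo is degraded and loses fluorescence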
phage Ecoli inh: growth loss of phage-infected E. coli, primary screen, RecBCD inhibitor project, absorbance, with phage, HTS. inhibition, % at 11.9 µM. actives 0.26% (n = 360,000); in the data active = inhibition above about 11%
E coli growth-1: E. coli growth inhibition, primary screen, OD600; Escherichia coli growth, 23 h; active compounds read low; OD600 absorbance (no concentration beside the values); actives 0.21% (n = 330,000); AID 1053175, 2014;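 active = OD600 absorbance below the run mean of sample wells minus 3.6 SD, in any replicate, cut at about 0.56 in these data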
E coli growth-2: E. coli V3065 growth inhibition, primary screen, counter-screen for AddAB inhibitor project, absorbance, OD600; 18 h; inhibition, % at 11.9 µM; actives 0.27% (n = 330,000); AID 449728, 2010;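 active = inhibition above the campaign's mean inhibition across all tested compounds plus 3 SD, cut at about 9.9% in these data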;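 also: uninfected addAB+ strain grown without phage in ampicillin broth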
AddAB confirm: growth loss of phage-infected E. coli expressing H. pylori AddAB, confirmation, AddAB inhibitor project, absorbance, E. coli V3065, T4 phage, triplicate; shares compounds with AddAB inh; OD; T4 phage with gene 2 nonsense mutations; inhibition, % at 11.9 µM; actives 64% (n = 880); AID 488942, 2010;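 active = mean inhibition above a set limit taken from the earlier primary screen, cut at about 13% in these data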;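 also: higher means less bacterial growth since AddAB block lets phage replicate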
RecBCD counter: growth loss of RecBCD+ E. coli with mutant T4 phage, counter-screen for AddAB inhibitor project, absorbance, V66 E. coli | shares compounds with AddAB inh | OD growth | inhibition, % at 11.9 µM | actives 73% (n = 880);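 active = mean inhibition above the mean of solvent-only control wells plus 3 SD, cut at about 4% in these data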;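 also: optical density read after an 18 h incubation at 37 °C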
Bact viability: bacterial viability inhibition counter-screen, confirmation, counter-screen for AddAB inhibitor project, absorbance | shares compounds with AddAB inh | actives 35% (n = 880) | AID 488956, 2010 | inhibition, % at 11.9 µM | absorbance (AddAB counterscreen); in the data active = inhibition above about 25%
RecBCD conf: growth loss of phage-infected RecBCD+ E. coli, confirmation, RecBCD inhibitor project, absorbance, E. coli V66, T4 gene 2 phage; shares compounds with phage Ecoli inh; E. coli V66 + T4 2- phage, growth OD; inhibition, % at 11.9 µM; actives 45% (n = 890); AID 651982, 2013;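 active = mean inhibition over triplicates exceeding the hit threshold derived in the original primary screen, cut at about 11% in these data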
Ecoli viability: E. coli viability inhibition, counter-screen for RecBCD inhibitor project, absorbance, high throughput; inhibition, % at 11.9 µM; absorbance (OD) growth; shares compounds with phage Ecoli inh; AID 651983, 2013; actives 29% (n = 890); in the data active = inhibition above about 20%;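 also: E. coli strain V66 grown with compound alone and no phage infection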
AddAB counter: growth loss of phage-infected AddAB-carrying E. coli, confirmation, counter-screen for RecBCD inhibitor project, absorbance, E. coli V3065, T4 phage; shares compounds with phage Ecoli inh; E. coli expressing H. pylori AddAB + T4 phage, OD growth; gene 2 mutant T4, recBCD-deleted host; inhibition, % at 11.9 µM; actives 45% (n = 890); AID 651984, 2013;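 active = mean inhibition above the solvent-only control wells' mean plus 3 SD, cut at about 22% in these data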;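 also: higher means less bacterial growth from phage killing when AddAB is blocked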
Each line names hits and unclear results; the compound was inactive in the other large screens (follow-up assays come after a bar, where shown). In the library only some 0.5% were active in any assay of this set; here they are far more common.

O=C1OC(CN2CCOCC2)CN1N=Cc1ccc([N+](=O)[O-])o1 (stereo not drawn)	AddAB inh 98, phage Ecoli inh 86, E coli growth-1 0.064, E coli growth-2 99 | AddAB confirm 100 | RecBCD counter 81 | Bact viability 100 | RecBCD conf 64 | Ecoli viability 83 | AddAB counter 100
CCC(C)(C(=O)NC1CCCCC1)N(Cc1cccs1)C(=O)c1ccccn1 (stereo not drawn)	none
CCN(c1cccc(C)c1)S(=O)(=O)c1cccc2nsnc12	none
CCc1nnc(NS(=O)(=O)c2ccc(NC(=S)Nc3ccc(F)cc3)cc2)s1	AddAB inh 15, phage Ecoli inh 16 | AddAB confirm inactive | RecBCD counter inactive | Bact viability inactive | RecBCD conf inactive | Ecoli viability inactive | AddAB counter inactive
O=C(NC(NC(=S)Nc1ccc(Cl)c(Cl)c1)C(Cl)(Cl)Cl)c1ccco1 (stereo not drawn)	AddAB inh 14, phage Ecoli inh 14, E coli growth-2 14 | AddAB confirm 20 | RecBCD counter 13 | Bact viability inactive | RecBCD conf inactive | Ecoli viability inactive | AddAB counter inactive
O=C1CN(/N=C/c2ccc([N+](=O)[O-])o2)C(=O)N1	AddAB inh 99, phage Ecoli inh 77, E coli growth-2 99 (no result: Tat export inh, E coli growth-1) | AddAB confirm 100 | RecBCD counter 40 | Bact viability 101 | RecBCD conf 49 | Ecoli viability 72 | AddAB counter 100
CCCCN1CC(=O)N2C3c4cc(OC)ccc4OCC3C(C(=O)OCC)[C@]2(C)C1=O (stereo partly drawn)	none (no result: AddAB inh, Tat export inh, phage Ecoli inh, E coli growth-2)
CC(=O)NC(c1ccc(Cl)cc1Cl)c1ccc2cccnc2c1O (stereo not drawn)	phage Ecoli inh 24.3 (no result: AddAB inh, E coli growth-1, E coli growth-2) | RecBCD conf 16.8 | Ecoli viability 20.4 | AddAB counter inactive
CC(CC(=O)NCc1ccco1)=NNC(=O)Cc1ccc(Cl)cc1	none (no result: AddAB inh, Tat export inh, phage Ecoli inh, E coli growth-2)
O=c1[nH]cc(F)c(=O)[nH]1	AddAB inh 48, phage Ecoli inh 53, E coli growth-2 44 (no result: E coli growth-1) | AddAB confirm 45 | RecBCD counter 38 | Bact viability 41 | RecBCD conf 63 | Ecoli viability 53 | AddAB counter 70
O=C(NC(Nc1nc2ccc([N+](=O)[O-])cc2s1)(C(F)(F)F)C(F)(F)F)c1ccccc1Cl	AddAB inh 14.4, phage Ecoli inh 14.8, E coli growth-2 11.2 | RecBCD conf inactive | Ecoli viability inactive | AddAB counter inactive
Cc1ccc(S(=O)(=O)Nc2nccs2)cc1[N+](=O)[O-]	none
Cc1ccc(-c2cc(C(F)(F)F)n3ncc(C(=O)O)c3n2)cc1	none (no result: AddAB inh, E coli growth-2)
COC(=O)C1=C(C)N(CC2CC2)C(=NCc2cc(OC)c(OC)c(OC)c2)NC1c1ccccc1 (stereo not drawn)	none (no result: AddAB inh, Tat export inh, phage Ecoli inh, E coli growth-2)
CCc1nnc(NS(=O)(=O)c2ccc(N)cc2)s1	phage Ecoli inh 11.7 | RecBCD conf inactive | Ecoli viability inactive | AddAB counter inactive
O=C(NCc1ccncc1)C(=NO)c1ccccc1	none (no result: AddAB inh, Tat export inh, phage Ecoli inh, E coli growth-2)
Cc1noc(NS(=O)(=O)c2ccc(NC(=O)C(C)(C)C)cc2)c1C	none
O=C(Nc1nnc(-c2cccs2)o1)c1cccc(C(F)(F)F)c1	AddAB inh 21, phage Ecoli inh 96, E coli growth-1 0.5, E coli growth-2 13 | AddAB confirm 16 | RecBCD counter 14 | Bact viability inactive | RecBCD conf inactive | Ecoli viability inactive | AddAB counter inactive
CC(=O)N1CCN(c2cc3c(cc2F)c(=O)c(C(=O)O)cn3C2CC2)CC1	AddAB inh 102, Tat export inh 62, phage Ecoli inh 96, E coli growth-1 0.067, E coli growth-2 101 | AddAB confirm 99 | RecBCD counter 99 | Bact viability 99 | RecBCD conf 101 | Ecoli viability 102 | AddAB counter 102
O=C1SCCN1N=Cc1ccc([N+](=O)[O-])o1	phage Ecoli inh 68.5, E coli growth-1 0.063 (no result: AddAB inh, E coli growth-2) | RecBCD conf 61.8 | Ecoli viability 98.2 | AddAB counter 99.8
O=C(NNc1cc(Br)c(O)c(Br)c1)c1ccccc1	AddAB inh 102, phage Ecoli inh 78, E coli growth-2 97 | AddAB confirm 97 | RecBCD counter 50 | Bact viability 97 | RecBCD conf 39 | Ecoli viability 50 | AddAB counter 101
[N-]=[N+]=NC1C[C@H](n2ccc(=O)[nH]c2=O)O[C@@H]1CO (stereo partly drawn)	AddAB inh 37, phage Ecoli inh 32, E coli growth-2 38 (no result: E coli growth-1) | AddAB confirm 94 | RecBCD counter 20 | Bact viability 77 | RecBCD conf 41 | Ecoli viability 28 | AddAB counter 85
Cc1ccc(C(=O)N/N=C\c2ccc([N+](=O)[O-])o2)cn1	AddAB inh 84, phage Ecoli inh 18, E coli growth-2 20 (no result: E coli growth-1) | AddAB confirm 101 | RecBCD counter 14 | Bact viability 36 | RecBCD conf inactive | Ecoli viability inactive | AddAB counter 97
COc1nccnc1NS(=O)(=O)c1ccc(N=Cc2c(C)[nH]n(-c3ccccc3)c2=O)cc1	none
CC(C)CC(NC(=O)c1nc[nH]c1C(=O)N1CCc2ccccc2C1)C(=O)OCc1ccccc1 (stereo not drawn)	none (no result: AddAB inh, Tat export inh, phage Ecoli inh, E coli growth-2)
Cc1noc(C)c1S(=O)(=O)Nc1ccc2c(c1)C(=O)N(C(C)CO)CC(C)C(CN(C)S(=O)(=O)c1ccccc1)O2 (stereo not drawn)	none (no result: AddAB inh, Tat export inh, phage Ecoli inh, E coli growth-2)
CCOC(=O)CC1c2ccccc2S(=O)(=O)N1C1CC1 (stereo not drawn)	none (no result: AddAB inh, Tat export inh, phage Ecoli inh, E coli growth-2)
